# Bioassay records from PubChem BioAssay.
# Many of the other results were omitted from the sample, so hits are more common in it than they were.
# Dicer processing = inhibitors of Dicer pre-microRNA processing, primary screen, biochemical, cat-ELCCA, chemiluminescence. Endoribonuclease Dicer (Homo sapiens), Q9UPY3. cat-ELCCA pre-miR-21 Dicer processing; hits give high values. z-score at 25 µM. actives 6% (n = 47,000); in the data active = z-score above about 3, passing the limit was not always enough;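 also: plate controls were vehicle for no effect and no enzyme for full effect; higher signal means more uncleaved substrate so more Dicer inhibition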
# Target sequence (Q9UPY3 whole entry, looked up): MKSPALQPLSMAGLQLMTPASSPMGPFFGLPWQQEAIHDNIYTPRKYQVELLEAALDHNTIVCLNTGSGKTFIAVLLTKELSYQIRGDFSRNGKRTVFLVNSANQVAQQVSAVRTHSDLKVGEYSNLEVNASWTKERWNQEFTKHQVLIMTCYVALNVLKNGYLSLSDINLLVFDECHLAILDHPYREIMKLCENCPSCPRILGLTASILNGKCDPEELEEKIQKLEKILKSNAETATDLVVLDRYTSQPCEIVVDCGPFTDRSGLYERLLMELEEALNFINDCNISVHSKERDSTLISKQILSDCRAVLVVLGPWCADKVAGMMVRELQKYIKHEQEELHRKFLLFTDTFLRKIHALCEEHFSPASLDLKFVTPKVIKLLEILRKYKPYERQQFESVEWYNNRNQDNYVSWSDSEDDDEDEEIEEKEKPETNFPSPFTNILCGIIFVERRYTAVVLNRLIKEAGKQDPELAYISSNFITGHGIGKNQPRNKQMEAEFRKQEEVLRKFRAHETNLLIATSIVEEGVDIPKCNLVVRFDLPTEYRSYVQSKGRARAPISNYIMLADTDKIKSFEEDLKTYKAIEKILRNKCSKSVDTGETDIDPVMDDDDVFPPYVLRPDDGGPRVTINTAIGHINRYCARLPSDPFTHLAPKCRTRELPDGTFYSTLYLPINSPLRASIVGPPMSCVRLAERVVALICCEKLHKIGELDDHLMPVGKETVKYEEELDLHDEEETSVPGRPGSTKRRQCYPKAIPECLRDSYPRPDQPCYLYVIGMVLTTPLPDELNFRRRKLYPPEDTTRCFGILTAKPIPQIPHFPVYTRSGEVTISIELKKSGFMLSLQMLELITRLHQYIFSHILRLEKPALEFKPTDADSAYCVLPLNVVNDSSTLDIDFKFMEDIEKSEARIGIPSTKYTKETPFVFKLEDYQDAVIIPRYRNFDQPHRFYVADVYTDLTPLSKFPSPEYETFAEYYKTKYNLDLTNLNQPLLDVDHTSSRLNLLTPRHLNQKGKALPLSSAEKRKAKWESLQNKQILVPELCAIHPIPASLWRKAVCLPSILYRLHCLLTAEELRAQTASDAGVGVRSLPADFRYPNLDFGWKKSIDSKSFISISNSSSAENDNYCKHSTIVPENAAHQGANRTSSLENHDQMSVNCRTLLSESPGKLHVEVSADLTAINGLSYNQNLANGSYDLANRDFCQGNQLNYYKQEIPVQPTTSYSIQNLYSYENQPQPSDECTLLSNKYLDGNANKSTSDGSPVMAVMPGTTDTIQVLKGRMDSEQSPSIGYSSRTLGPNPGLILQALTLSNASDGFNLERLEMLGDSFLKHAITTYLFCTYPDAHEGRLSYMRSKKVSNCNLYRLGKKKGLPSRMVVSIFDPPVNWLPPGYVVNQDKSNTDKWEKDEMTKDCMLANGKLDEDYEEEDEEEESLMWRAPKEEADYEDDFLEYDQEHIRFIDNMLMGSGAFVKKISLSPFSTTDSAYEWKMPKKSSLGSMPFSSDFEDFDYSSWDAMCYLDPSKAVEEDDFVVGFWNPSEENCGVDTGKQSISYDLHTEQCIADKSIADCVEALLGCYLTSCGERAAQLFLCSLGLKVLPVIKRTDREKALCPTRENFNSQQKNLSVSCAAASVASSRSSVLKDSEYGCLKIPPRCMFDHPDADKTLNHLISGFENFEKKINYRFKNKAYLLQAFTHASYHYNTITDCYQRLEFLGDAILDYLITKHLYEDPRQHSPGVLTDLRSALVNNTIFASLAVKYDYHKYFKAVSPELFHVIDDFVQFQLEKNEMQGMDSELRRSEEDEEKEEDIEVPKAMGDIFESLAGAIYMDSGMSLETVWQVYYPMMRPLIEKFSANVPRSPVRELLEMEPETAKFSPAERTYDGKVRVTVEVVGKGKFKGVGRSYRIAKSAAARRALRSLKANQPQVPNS
# Numbers without * were called inactive.
SMILES,Dicer processing
CCn1c(SC)nc2ccccc2c1=O,0.15
COc1cccc2c1OC(c1cccnc1)N1N=C(c3cc(Cl)ccc3O)CC21 (stereo not drawn),1.1
c1ccc2c(c1)N=C(NNC1=Nc3ccccc3SC1)CS2,3.8*
CN(CCCN1c2ccccc2CCc2ccccc21)CC(=O)c1ccc(Cl)cc1,-0.11
COc1ccc(-c2cn3cccc(C)c3n2)cc1,0.29
COc1ccc(NS(=O)(=O)c2ccc(NS(=O)(=O)c3ccc(C)cc3)cc2)nn1,-0.33
COc1c([N+](=O)[O-])c(=O)oc2ccccc12,-0.37
Cc1cccc(C2(O)C(=O)c3ccccc3C2=O)c1O,2.6
O=C(Nc1cccc(-c2nc3ncccc3o2)c1)c1ccc([N+](=O)[O-])o1,-0.2
O=S(=O)(Oc1ccc(Cl)cc1)c1cc(S(=O)(=O)c2ccccc2)cs1,-0.64
Cc1nn(C)c(C)c1CN(C)C(=O)c1cnn2c(C(F)F)cc(-c3ccccc3)nc12,2.2
Oc1ccccc1C1=NN2C(C1)c1ccccc1OC2c1ccncc1 (stereo not drawn),1.9
CC(C)S(=O)(=O)c1cnc(N2CCCC2)nc1N,-0.04
CC(NC(=O)C(=O)N[C@H](C)c1ccccc1)c1ccccc1 (stereo partly drawn),-0.23
COc1ccc2nc(N3C(=O)C(O)=C(C(=O)c4cc5ccccc5o4)C3c3ccc(C)o3)sc2c1 (stereo not drawn),1.2
Cc1nnsc1C(=O)Nc1cc(-c2ccccc2)nn1C,-1.2
COc1ccc(OC)c(CN2CCN(Cc3ccc(OC)c(Br)c3)CC2)c1,-0.14
O=C(C1CC1)N1CCN(c2ncccn2)CC1,-0.86
CSC(N)=Nc1csc(C(F)(F)F)c1-c1ccccc1,1.6
Nc1ccc2nc(CCC(=O)O)[nH]c2c1,-4.9
COC(=O)c1sccc1N/C=C(\C#N)S(=O)(=O)c1cccs1,19*
CC(C)CCn1c(=O)[nH]c2ccccc21,0.96
COc1cc(S(=O)(=O)N2CCC(C)CC2)ccc1Cl,-0.36
Cc1c(CNC(=O)c2nn3c(c2Cl)NC(c2cccs2)CC3C(F)(F)F)cnn1C (stereo not drawn),1.2
Cc1ccc(C(C)C)cc1Oc1cc(Cl)nc(N)n1,0.99
SMILES,Dicer processing
C=CCSc1n[nH]c(=O)n1-c1cccc(C(F)(F)F)c1,-0.52
Nc1cc(=O)[nH]c2nnc(SCc3ccccc3Cl)n12,2.5
CN(C)CCC=C1c2ccccc2CCc2ccccc21,0.88
CCCCOc1c(Nc2cccc(OC)c2)c(=O)c1=O,8.7
O=S(=O)(/C=C/c1ccccc1)c1ccc(F)c(Cl)c1,-0.86
COc1ccccc1OCCn1cc(C(=O)O)c2ccccc21,-0.73
CC(C)(C)c1ccc(C(=O)/C=C2\NC(=O)CS2)cc1,-2.3
CCOC(=O)/C(C#N)=C/NC1CCCCNC1=O (stereo not drawn),-1.6
O=C1c2ccccc2-c2c1c1ccccc1c(=O)n2Cc1ccc2c(c1)OCO2,3.1*
COC(=O)c1scc(S(=O)(=O)Cc2cccs2)c1N/N=C(\C#N)S(=O)(=O)c1cccs1,6
CC(C)C(=O)N(c1cc2sc(=O)oc2c2ccccc12)S(=O)(=O)c1cccs1,-5.3
COc1ccc(C2C(C#N)=C3N=C(N)c4ccccc4N3C3=C2C(=O)CC(C)(C)C3)cc1 (stereo not drawn),-1.2
CCc1ccc(CN2CCN(C3CCCCC3)CC2)cc1,2.5
CCOc1cc(C2c3c(oc4ccccc4c3=O)C(=O)N2c2ccc(C)cn2)ccc1O (stereo not drawn),4.7*
O=C(Cn1c(=O)oc2cc(Br)ccc21)Nc1ccc(S(=O)(=O)N2CCOCC2)cc1,0.66
Cc1cc(NC(=O)CCSc2nc(-c3ccco3)cc(C(F)(F)F)n2)n(-c2ccccc2)n1,1.2
N#Cc1nc(-c2ccc(F)cc2)oc1NCCCN1CCOCC1,-1.5
C#CCN1C(=O)C(O)(CC(=O)c2ccc(C(C)C)cc2)c2cc(Br)ccc21 (stereo not drawn),0.67
CCOC(=O)C1CCN(C(=S)NC2CC3C=CC2C3)CC1 (stereo not drawn),0.1
COc1ccc(C2N=C(N)Nc3nc4ccccc4n32)c(OC)c1 (stereo not drawn),0.18
CC1=NN(c2ccccc2)C(C2=C(C)CCCC2(C)C)C1 (stereo not drawn),3.2*
CC1C/C(=N\Nc2ccc(Br)cc2)c2cc(Cl)ccc2S1 (stereo not drawn),3.2*
Cc1ccc(CSC2=NCN(C(C)(C)C)CN2)cc1,-0.38
Cc1nnc(Nc2ccc(Cl)cc2)s1,2.8
O=C(O)C1CCC1C(=O)Nc1nc(-c2ccc(Cl)s2)cs1 (stereo not drawn),-0.15
SMILES,Dicer processing
CC1CN(S(=O)(=O)c2cccc(-c3cn4ccccc4n3)c2)CC(C)O1 (stereo not drawn),-0.73
O=C(O)c1ccc2nc(-c3ccc(O)cc3)sc2c1,4.5*
Cc1cc2n(n1)C(c1ccc3c(c1)OCO3)Nc1c(C)cccc1-2 (stereo not drawn),3.1*
CN(CCOC(=O)c1cccs1)C(C)(C)C,0.76
COc1cc(/C=N/NC(=S)N/N=C/c2ccc(O)c(OC)c2)ccc1O,3.9*
COc1cccc(C(=O)NCCN2CCN(c3ccc(Cl)cc3)CC2)c1,3.9*
Clc1ccccc1-c1nnc2sc(/C=C/c3ccccc3)nn12,1.3
Cc1cc(C)nc(Nc2nc(-c3ccc(O)c(O)c3)cs2)n1,8.6*
Cc1ccc(C)c(C(=O)CC2(O)C(=O)Nc3ccccc32)c1 (stereo not drawn),1.6
CCCCOC(=O)Nc1nc2ccc(S(C)(=O)=O)cc2s1,4.8*
CCOC(=O)c1c(C)c2c(=O)[nH]cnc2n1-c1ccccc1,-0.11
COC(=O)c1sc2ccccc2c1O,-0.62
O=S(=O)(Cc1ccccc1)C1CCCCC1O (stereo not drawn),3.1*
CCCn1c(NCc2nc3ccccc3n2C)nc2ccccc21,0.58
CC(C)(C)n1c(-c2ccncc2)n[nH]c1=S,-0.21
O=C(CSc1nc(-c2ccco2)cc(C(F)(F)F)n1)N1CCCc2ccccc21,-1.8
CC1=C(C(=O)OCCc2ccccc2)C(c2ccc(C)o2)C2=C(CCCC2=O)N1 (stereo not drawn),0.72
CSc1nnc2c(n1)OC(c1cccc(O)c1Cl)Nc1ccccc1-2 (stereo not drawn),0.97
CC(C)(C)c1cn2c3ccccc3nc2n1CCO,0.87
COc1ccccc1C1C(C#N)=C2N=C(N)c3ccccc3N2C2=C1C(=O)CC(C)(C)C2 (stereo not drawn),5*
CC1c2ccsc2CCN1S(C)(=O)=O (stereo not drawn),-0.25
CCOC(=O)CC(=O)Nc1nc(C2COc3ccccc3O2)cs1 (stereo not drawn),0.15
CCOC(=O)c1sc(NC(C)=O)nc1C,4.3*
O=[N+]([O-])c1cc(C(F)(F)F)ccc1NC1CCN(Cc2ccccc2)CC1,1.6
O=C1C2C3c4ccccc4C(C(=O)O)(c4ccccc43)C2C(=O)N1Cc1ccccc1 (stereo not drawn),1.6
SMILES,Dicer processing
O=C(NCc1ccc(S(=O)(=O)Nc2ccc(Oc3ncnc4cc(Cl)ccc34)nc2)s1)c1ccccc1,-0.37
COc1ccc(-c2noc(COc3ccc(Cl)cc3)n2)cc1,2.8
CCS(=O)(=O)N1CCN(CC2CC=CCC2)CC1 (stereo not drawn),3.7*
FC(F)(F)c1[nH]ncc1-c1nnnn1-c1ccccc1,3.3*
S=c1[nH]nc(CSc2nc(-c3ccccc3)cn2-c2ccccc2)n1-c1ccccc1,0.02
Oc1ccc2ccccc2c1C1Nc2cccc3cccc(c23)N1,-0.25
CCOC(=O)c1c(-c2ccccc2)oc2ccc(OC(=O)c3ccco3)cc12,2.5
CCOC(=O)C1=C(C(C)c2ccccc2)NC(=O)NC1C (stereo not drawn),0.15
Cc1ccnc(SCn2c(=S)sc3ccccc32)n1,-3.7
COc1ccc(Cl)c(OC)c1C(=O)O,12
O=C(c1ccncc1)N(c1cc2sc(=O)oc2c2ccccc12)S(=O)(=O)c1ccc(F)cc1,-2.7
CC1=Nc2ccc(Br)cc2C(c2ccccc2)N1CC(=O)O (stereo not drawn),0.23
O=C1NC(c2ccccc2Cl)Nc2ccccc21 (stereo not drawn),-0.28
CN(C(=O)Nc1ccccc1)n1cnc2ccsc2c1=O,5.4*
